# Calls of active or inactive are those of the source.
# Legend:
# [1] = small molecules captured by biotinylated probe aFSTL3 – biochemical, small-molecule microarray, fluorescence 635/667, stem cell growth factor project, primary screen (AID 1064); conditions: higher = more signal;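 further: measures binding of the biotinylated anti-FSTL3 antibody to printed compounds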
# [2] = binders from COS7 lysate, DM2A8 probe, primary screen, torsin A project, cell lysate, small-molecule microarray, fluorescence 635/667 (AID 1065); conditions: higher = more signal, COS7 lysate expressing mutant human TOR1A
# [3] = small molecules captured by biotinylated probe aFGF2 – biochemical, small-molecule microarray, fluorescence 635/667, stem cell growth factor project, primary screen (AID 1067); conditions: higher = more signal;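 further: measures binding of biotinylated aFGF2 protein to printed compounds on slides; z-score merges feature fluorescence and signal-to-noise across triplicate slides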
# [4] = small molecules captured by biotinylated probe aFGF10 – biochemical, small-molecule microarray, fluorescence 635/667, stem cell growth factor project, primary screen (AID 1071); conditions: higher = more signal;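 further: score merges 667 nm spot intensity and signal to noise from triplicate slides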
# [5] = target: Neurogenic locus notch homolog protein 2 (Homo sapiens) (UniProt Q04721); assay: small molecules binding Notch2 protein – biochemical, small-molecule microarray, 635 nm fluorescence, stem cell growth factors, primary screen (AID 1073); conditions: higher = more signal
# Sequence of Neurogenic locus notch homolog protein 2 (Homo sapiens) (Q04721 whole entry, looked up, canonical isoform): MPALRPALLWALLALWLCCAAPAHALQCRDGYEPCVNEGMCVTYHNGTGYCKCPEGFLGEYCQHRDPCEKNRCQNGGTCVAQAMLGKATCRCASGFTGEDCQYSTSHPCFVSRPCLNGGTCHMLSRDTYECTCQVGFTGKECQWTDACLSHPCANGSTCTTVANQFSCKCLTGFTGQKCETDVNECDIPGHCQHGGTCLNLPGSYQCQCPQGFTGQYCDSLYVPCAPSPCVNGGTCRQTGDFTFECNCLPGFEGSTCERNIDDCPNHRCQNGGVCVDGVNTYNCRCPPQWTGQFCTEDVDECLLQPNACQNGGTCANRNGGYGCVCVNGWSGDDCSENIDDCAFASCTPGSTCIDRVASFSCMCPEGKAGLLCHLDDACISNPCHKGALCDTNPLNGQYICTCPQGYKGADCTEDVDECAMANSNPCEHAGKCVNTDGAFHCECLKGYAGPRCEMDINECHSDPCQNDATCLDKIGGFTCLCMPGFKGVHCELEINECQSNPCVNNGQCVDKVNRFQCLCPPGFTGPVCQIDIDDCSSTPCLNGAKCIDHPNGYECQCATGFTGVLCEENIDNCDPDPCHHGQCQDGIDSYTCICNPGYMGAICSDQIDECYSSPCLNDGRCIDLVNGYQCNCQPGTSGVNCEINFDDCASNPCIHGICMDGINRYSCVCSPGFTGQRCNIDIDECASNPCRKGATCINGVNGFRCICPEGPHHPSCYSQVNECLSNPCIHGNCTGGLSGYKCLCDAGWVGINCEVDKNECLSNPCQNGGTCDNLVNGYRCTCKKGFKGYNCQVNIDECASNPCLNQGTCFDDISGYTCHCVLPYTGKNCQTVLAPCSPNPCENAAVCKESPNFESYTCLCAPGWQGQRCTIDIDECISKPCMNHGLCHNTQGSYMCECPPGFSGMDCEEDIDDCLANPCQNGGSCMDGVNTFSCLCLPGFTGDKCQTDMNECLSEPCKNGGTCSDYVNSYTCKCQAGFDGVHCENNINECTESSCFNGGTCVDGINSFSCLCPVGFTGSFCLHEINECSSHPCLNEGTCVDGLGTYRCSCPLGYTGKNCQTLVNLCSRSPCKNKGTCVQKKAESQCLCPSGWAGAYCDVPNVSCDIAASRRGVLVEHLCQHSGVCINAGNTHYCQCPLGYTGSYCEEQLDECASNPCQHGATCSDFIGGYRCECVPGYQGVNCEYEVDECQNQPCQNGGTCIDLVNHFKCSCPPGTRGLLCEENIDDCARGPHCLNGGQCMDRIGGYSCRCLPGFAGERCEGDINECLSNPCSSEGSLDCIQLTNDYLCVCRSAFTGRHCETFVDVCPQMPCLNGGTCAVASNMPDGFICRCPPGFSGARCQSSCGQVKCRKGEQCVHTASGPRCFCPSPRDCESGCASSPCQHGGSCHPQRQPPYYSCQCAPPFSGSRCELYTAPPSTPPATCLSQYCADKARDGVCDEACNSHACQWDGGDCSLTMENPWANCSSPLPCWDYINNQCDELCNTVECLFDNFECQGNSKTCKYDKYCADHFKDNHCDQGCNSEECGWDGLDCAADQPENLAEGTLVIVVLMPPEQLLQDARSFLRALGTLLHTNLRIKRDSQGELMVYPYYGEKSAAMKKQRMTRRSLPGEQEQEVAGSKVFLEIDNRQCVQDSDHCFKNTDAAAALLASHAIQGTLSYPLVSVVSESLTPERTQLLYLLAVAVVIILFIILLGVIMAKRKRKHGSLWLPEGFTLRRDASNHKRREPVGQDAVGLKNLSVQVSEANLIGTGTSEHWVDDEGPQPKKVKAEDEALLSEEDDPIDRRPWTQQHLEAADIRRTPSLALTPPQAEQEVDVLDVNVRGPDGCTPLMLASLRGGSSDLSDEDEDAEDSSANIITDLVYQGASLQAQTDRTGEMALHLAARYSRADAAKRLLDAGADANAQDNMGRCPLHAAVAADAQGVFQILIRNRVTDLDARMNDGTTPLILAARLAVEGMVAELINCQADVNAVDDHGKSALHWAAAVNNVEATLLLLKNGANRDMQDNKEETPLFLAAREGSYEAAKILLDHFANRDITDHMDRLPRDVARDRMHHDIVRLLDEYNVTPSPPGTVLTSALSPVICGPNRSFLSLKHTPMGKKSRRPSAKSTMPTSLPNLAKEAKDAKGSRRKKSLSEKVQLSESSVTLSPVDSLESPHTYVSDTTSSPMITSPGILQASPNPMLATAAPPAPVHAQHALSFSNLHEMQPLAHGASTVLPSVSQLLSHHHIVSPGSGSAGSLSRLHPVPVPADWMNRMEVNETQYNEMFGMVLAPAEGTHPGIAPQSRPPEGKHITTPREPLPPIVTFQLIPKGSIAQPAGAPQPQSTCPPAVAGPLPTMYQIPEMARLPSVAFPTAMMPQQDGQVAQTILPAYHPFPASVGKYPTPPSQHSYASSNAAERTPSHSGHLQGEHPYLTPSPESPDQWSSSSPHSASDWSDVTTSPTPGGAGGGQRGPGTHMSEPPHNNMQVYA
# [6] = target: Pro-neuregulin-1, membrane-bound isoform (Homo sapiens) (UniProt Q02297); assay: small molecules binding neuregulin-1 protein – biochemical, small-molecule microarray, fluorescence 635/667, psychiatric disease protein project, primary screen (AID 1075); conditions: NRG1 binding, 635 nm fluorescence, higher = more signal;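 further: score combines 667 nm spot fluorescence with signal to noise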
# Sequence of Pro-neuregulin-1, membrane-bound isoform (Homo sapiens) (Q02297 whole entry, looked up, the tested form may be a part, canonical isoform): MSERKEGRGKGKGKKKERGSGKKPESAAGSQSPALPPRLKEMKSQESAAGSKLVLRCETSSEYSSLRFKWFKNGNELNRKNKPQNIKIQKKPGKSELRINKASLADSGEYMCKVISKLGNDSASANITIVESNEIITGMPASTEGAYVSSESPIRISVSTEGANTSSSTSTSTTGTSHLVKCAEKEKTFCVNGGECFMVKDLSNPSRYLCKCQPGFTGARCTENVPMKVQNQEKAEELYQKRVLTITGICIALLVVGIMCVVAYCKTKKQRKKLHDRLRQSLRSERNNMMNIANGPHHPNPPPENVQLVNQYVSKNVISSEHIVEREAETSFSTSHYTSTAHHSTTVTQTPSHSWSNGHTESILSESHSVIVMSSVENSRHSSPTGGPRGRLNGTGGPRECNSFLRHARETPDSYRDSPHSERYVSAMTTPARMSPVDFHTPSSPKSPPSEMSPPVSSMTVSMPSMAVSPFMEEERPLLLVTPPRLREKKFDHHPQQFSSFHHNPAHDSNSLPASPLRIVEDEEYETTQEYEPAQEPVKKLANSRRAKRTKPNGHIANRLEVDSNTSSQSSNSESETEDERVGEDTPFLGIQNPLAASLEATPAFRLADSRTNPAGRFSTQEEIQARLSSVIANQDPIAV
# [7] = tested on: Neuregulin-1 EGF-like domain; assay: small molecules binding NRG1 EGF domain – biochemical, small-molecule microarray, 635 nm fluorescence, primary screen (AID 1081); conditions: higher = more signal;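 further: binding of the protein to compounds printed on small-molecule microarray slides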
# [8] = FRG1 expression reporter modulators in myotubes – cell-based, C2C12 myotubes, firefly/Renilla luciferase, luminescence, FRG1 inhibition for FSHD, primary screen (AID 1084); conditions: FRG1 promoter luciferase, higher = more signal, called active from +8 up or from −8 down
# [9] = small molecules captured by biotinylated probe aFST – biochemical, small-molecule microarray, fluorescence 635/667, stem cell growth factor project, primary screen (AID 1086); conditions: higher = more signal;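 further: score merges 667 nm fluorescence with signal-to-noise of each printed compound spot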
# [10] = binders of probe aHhip on microarray, primary screen, stem cell growth factor project, biochemical, small-molecule microarray, fluorescence 635/667 (AID 1087); conditions: higher = more signal;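 further: score merges spot fluorescence at 667nm with spot signal to noise ratio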
# [11] = tested on: PRMT1 (protein arginine N-methyltransferase 1); assay: small molecules binding arginine methyltransferase PRMT1 – biochemical, small-molecule microarray, 635 nm fluorescence, primary screen (AID 1088); conditions: higher = more signal;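 further: binding of Prmt1 protein to compounds spotted on small-molecule microarray slides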
# [12] = growth effects on S. cerevisiae YJM789 – YJM789 clinical isolate, OD600, 24 h, basal, primary screen (AID 1089); conditions: higher = more signal, called active from +8 up or from −8 down;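 further: growth of clinical yeast isolate S. cerevisiae YJM 789 seeded 1000 cells per well; test concentration not given here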
# [13] = S. pombe growth modifiers, basal conditions – strain 972, OD600, 24 h, no modulator, primary screen (AID 1090);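 further: basal condition with compound alone and no growth modifier present; test concentration not given here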; conditions: S. pombe 972 growth, higher = more signal, called active from +8 up or from −8 down
# [14] = budding yeast growth modifiers under rapamycin – strain BY4716, OD600, 96 h, primary screen (AID 1091); further: test concentration not given here; conditions: S. cerevisiae BY4716 + rapamycin, higher = more signal, called active from +8 up or from −8 down
# [15] = target: Torsin-1A-interacting protein 2 (Homo sapiens) (UniProt Q8NFQ8); assay: small molecules binding lysate-expressed LULL1 – cell lysate, human LULL1 lysate, 635/667 nm fluorescence, primary screen (AID 1092); conditions: small-molecule microarray, hLULL1 lysate binding, 635 nm fluorescence; higher = more signal;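 further: probe is lysate of COS7 cells overexpressing human LULL1; score merges per-feature 667 nm fluorescence with signal-to-noise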
# Sequence of Torsin-1A-interacting protein 2 (Homo sapiens) (Q8NFQ8 whole entry, looked up): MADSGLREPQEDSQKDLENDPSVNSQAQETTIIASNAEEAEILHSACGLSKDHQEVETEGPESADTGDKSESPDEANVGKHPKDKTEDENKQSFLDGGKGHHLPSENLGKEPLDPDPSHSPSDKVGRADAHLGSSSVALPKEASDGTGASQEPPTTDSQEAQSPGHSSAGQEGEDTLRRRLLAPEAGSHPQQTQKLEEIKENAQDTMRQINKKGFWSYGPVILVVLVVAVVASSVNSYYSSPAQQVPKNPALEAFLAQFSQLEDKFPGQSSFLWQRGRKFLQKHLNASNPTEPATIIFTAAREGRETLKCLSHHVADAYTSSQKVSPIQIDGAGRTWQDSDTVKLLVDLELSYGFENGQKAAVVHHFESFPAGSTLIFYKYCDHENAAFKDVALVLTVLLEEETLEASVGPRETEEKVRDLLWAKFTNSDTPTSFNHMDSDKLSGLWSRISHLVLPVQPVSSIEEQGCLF
# [16] = optical density change of DRC41 E. coli – strain DRC41, OD650, 24 h, E. coli filamentation project, primary screen (AID 1093);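 further: MC1000 strain lacking acrAB efflux and sulA so SOS filamentation is blocked; test concentration not given here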; conditions: E. coli DRC41 growth, higher = more signal, called active from +8 up or from −8 down
# [17] = probe aLefty2 binding to arrayed compounds – biochemical, biotinylated probe, 635/667 nm fluorescence, primary screen (AID 1094); conditions: small-molecule microarray, higher = more signal;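 further: score merges spot fluorescence near 667 nm with spot signal-to-noise ratio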
# [18] = tested on: Noggin (protein binding on small-molecule microarray); assay: small molecules binding Noggin protein – biochemical, 635/667 nm fluorescence, primary screen (AID 1095); conditions: 635 nm fluorescence, higher = more signal;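 further: score merges 667 nm feature fluorescence with signal to noise over triplicate slides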
# [19] = target: Neurogenic locus notch homolog protein 3 (Homo sapiens) (UniProt Q9UM47); assay: small molecules binding NOTCH3 protein – biochemical, 635/667 nm fluorescence, primary screen (AID 1096); conditions: small-molecule microarray, 635 nm fluorescence, higher = more signal
# [20] = probe aEGFR binding to arrayed compounds – biochemical, biotinylated probe, 635/667 nm fluorescence, primary screen (AID 1097); conditions: small-molecule microarray, higher = more signal;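 further: probe is a biotinylated anti-EGFR antibody binding compounds printed on slides; score combines fluorescence near 667 nm and signal to noise of each spot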
Compound,composite z-score [1],composite z-score [2],composite z-score [3],composite z-score [4],composite z-score [5],composite z-score [6],composite z-score [7],z-score [8],composite z-score [9],composite z-score [10],composite z-score [11],z-score [12],z-score [13],z-score [14],composite z-score [15],z-score [16],composite z-score [17],composite z-score [18],composite z-score [19],composite z-score [20]
[N-]=[N+]=NCc1ccccc1C[C@]1(C(=O)O)N=C(c2ccc(OCCCO)cc2)O[C@H]1c1ccccc1N=[N+]=[N-],-0.146,0.268,-0.0004,0.833,1.52,1.78,1.25,-1.47 (inactive),0.921,0.138,1.56,0.869 (inactive),-0.742 (inactive),0.924 (inactive),3.21,0.644 (inactive),-0.128,0.435,1.14,0.012
[N-]=[N+]=NCc1ccccc1C[C@@]1(C(=O)NCC(O)CO)N=C(c2ccc(OCCCO)cc2)O[C@@H]1c1ccccc1N=[N+]=[N-] (stereo not given in full),0.516,-0.133,0.0109,0.451,0.669,1.78,1,-0.755 (inactive),1.66,0.0139,1.53,-1.01 (inactive),-0.348 (inactive),1.99 (inactive),3.53,1.73 (inactive),0.36,0.633,0.618,0.118
CN(C)CCCC[C@@H]1NC(=O)[C@H]2C[C@@H](C(=O)NCCCCCNC(=O)CS)[C@@H](c3cccc(OCCO)c3)N2C1=O,-0.23,0.411,-0.0785,-0.0727,-0.21,0.727,1.27,0.498 (inactive),0.0184,-0.305,1.18,-1.14 (inactive),-1.3 (inactive),-0.296 (inactive),2.79,-0.328 (inactive),0.0144,1.54,0.534,-0.136
[N-]=[N+]=NCc1ccccc1[C@@H]1OC(c2ccc(OCCCO)cc2)=N[C@]1(CCS(=O)(=O)c1ccccc1)C(=O)NCc1ccccc1,0.985,1.05,0.289,0.76,1.5,1.74,1.32,-2.83 (inactive),1.89,0.683,1.55,0.182 (inactive),1.18 (inactive),3.49 (inactive),3.25,-0.382 (inactive),0.468,1.81,1.09,0.198
C=CCOC(=O)[C@H]1[C@@H]2C(=O)O[C@@H](c3ccccc3)[C@@H](c3ccccc3)N2[C@@H](c2ccc(OCCOC(=O)[C@@H]3C[C@@H]4C(=O)N5CCC[C@H]5C(=O)N4[C@@H]3c3cccc(OCCO)c3)cc2)[C@]12C(=O)Nc1ccccc12,0.0458,0.629,0.0584,0.808,0.761,1.26,1.31,0.999 (inactive),0.356,0.382,1.53,1.06 (inactive),0.983 (inactive),2.72 (inactive),2.64,0.0706 (inactive),0.108,0.98,1.13,0.0617
COc1ccc(C(O)C2C=CC3C(=O)N(c4ccccc4)C(=O)C3N2Nc2ccccc2F)cc1OCc1ccccc1 (stereo not given),0.873,-0.217,0.5,0.775,1.65,1.17,0.99,3.15 (inactive),1.1,0.0274,0.946,-0.306 (inactive),0.754 (inactive),1 (inactive),2.94,-0.994 (inactive),0.312,-0.0436,0.386,0.308
COCC(=C=CC[C@H](O)c1ccccc1OCCO)C[C@H](O)c1cc(Cl)cc(Cl)c1O,-0.417,0.555,-0.129,0.999,0.421,1.43,1.14,-3.97 (inactive),0.372,-0.0994,1.45,-24.4 (active),-20.3 (active),-4.61 (inactive),2.7,-0.628 (inactive),-0.0653,0.653,1.03,-0.0703
CC(C)OC(=O)C=C1C[C@@H](c2ccccc2C(F)(F)F)O[C@@H](c2ccccc2C(F)(F)F)O1,-0.173,-0.11,-0.0924,-0.443,0.647,0.113,-0.0471,0.009 (inactive),0.2,-0.0994,0.494,-0.317 (inactive),1.17 (inactive),1.38 (inactive),0.675,-0.952 (inactive),-0.145,0.134,0.266,-0.0776
C=CCC(OC(C)=O)[C@@H]1[C@@H](N(Cc2ccc(-c3cccc(C(F)(F)F)c3)o2)C(=O)Cc2ccc(F)cc2)c2cc(OCCCO)ccc2N1C(=O)Cc1ccc(OC)cc1 (stereo not given in full),-0.0361,-0.162,-0.0971,0.318,-0.944,-0.14,-0.751,-0.373 (inactive),-0.26,-0.164,-2.39,-0.973 (inactive),0.0138 (inactive),-0.982 (inactive),-2.02,-0.0261 (inactive),0.454,-0.137,-1.08,-0.195

# Source: PubChem BioAssay
